In PubChem BioAssay AID488835 (Broad Institute, 2010):
About 140 (10%) of roughly 1,400 compounds were called active.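 How the source made its calls: active means Half-maximal inhibitory dose from the fit at or below ten times the top valid tested dose; inconclusive means Invalid fit, or flat curve showing 30 to 70% inhibition; inactive means the rest.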 Not all results are given here. Entries with a potency or affinity are not part of this list.

Target: Lysine-specific demethylase 4C (Homo sapiens) (UniProt Q9H3R0)
Assay: GASC-1 (JMJD2C) histone demethylase inhibitors, dose response, biochemical, DELFIA europium, cherry-picked samples (AID 488835);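 further: signal is the H3K9me2 demethylation product detected by a dimethyl-specific antibody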
Details: GST-JMJD2C(1-420), H3K9me3 demethylation; series mostly up to 6 µM; activity change, negative = inhibition: at the top concentration

Lysine-specific demethylase 4C (Homo sapiens), sequence (Q9H3R0 1-420 limits assumed): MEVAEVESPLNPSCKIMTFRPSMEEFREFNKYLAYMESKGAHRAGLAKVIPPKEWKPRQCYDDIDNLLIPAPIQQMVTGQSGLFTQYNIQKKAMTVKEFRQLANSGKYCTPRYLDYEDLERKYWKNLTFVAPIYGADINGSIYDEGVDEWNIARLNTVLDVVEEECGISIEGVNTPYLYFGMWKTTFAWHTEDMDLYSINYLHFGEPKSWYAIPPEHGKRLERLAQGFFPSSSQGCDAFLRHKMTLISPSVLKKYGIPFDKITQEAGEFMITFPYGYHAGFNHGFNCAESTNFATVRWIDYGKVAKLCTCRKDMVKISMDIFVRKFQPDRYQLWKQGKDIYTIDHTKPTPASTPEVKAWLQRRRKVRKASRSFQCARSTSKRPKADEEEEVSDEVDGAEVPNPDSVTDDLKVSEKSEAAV

Activity change, negative = inhibition, inactive:
O=C(Cn1c(=O)sc2ccccc21)NCc1ccco1 5.44%, CS(=O)(=O)N(CCc1ccccc1)CC(=O)NCc1ccc(Cl)cc1 0.000961%, COc1ccccc1Nc1ncnc2ccccc12 7.2%, Cc1ccc(NC(=O)CSc2cccc[n+]2[O-])c([N+](=O)[O-])c1 2.02%, Cc1cc(C)cc(C(=O)N2CCC(C(N)=O)CC2)c1 3.06%, O=C(/C=C/c1ccc2c(c1)OCO2)NCCS(=O)(=O)N1CCN(c2ccc(F)cc2)CC1 -1.44%, COc1ccc(NC(=O)O/N=C/c2ccccc2)cc1 1.47%, O=C(N/N=C/c1ccccc1)c1c(O)c2ccccc2[nH]c1=O 7.7%, CC(C)Cn1c(N)c(C(=O)COC(=O)c2c(O)c(Cl)cc(Cl)c2Cl)c(=O)n(C)c1=O 13.9%, CC(=O)C[C@@H](O)CC(=O)[C@H]1OC(=O)CCCCCc2ccccc21 15.1%, Cn1c(=N)n(CC(O)c2ccccc2)c2ccccc21 (stereo not given) 22.9%, COc1cccc(NC(=O)COC(=O)c2ccc(S(=O)(=O)NCc3ccco3)cc2)c1 -4.04%, CSCCC(NS(=O)(=O)c1ccc(Cl)cc1)C(=O)O (stereo not given) 5.12%, O=C(CSc1nc2ccccc2c(=O)n1Cc1ccc(C(=O)NC2CC2)cc1)NCc1ccco1 -1.55%, Cc1nnc(SCc2nc3ccccc3[nH]2)s1 8.43%, CCCC(=O)Nc1nc2c(c(=O)[nH]1)CCCC2 -0.233%, COc1ccc(C(=O)N2CCC(C(=O)NCc3ccccn3)CC2)cc1 3.25%, COc1ccc(N=Cc2cccc(C)c2O)cc1Cl -0.494%, O=C(NC(=S)Nc1ccccn1)c1ccc([N+](=O)[O-])cc1 9.17%, CN(C)c1ccc(C2Nc3ccccc3C(=O)N2CCN2CCNC2=O)cc1 (stereo not given) -1.83%, COc1ccc(/C=C2\Sc3ccc(C(=O)N4CCCC4)cc3N(C)C2=O)cc1OC -8.78%, Cc1ccc(NC(=O)CSc2nc3c(c(=O)[nH]2)CN(Cc2ccc(F)cc2)CC3)cc1C -5.7%, CC(=O)c1ccc(O[C@@H]2O[C@H](CO)[C@@H](O)[C@H](O)[C@H]2O)cc1 13.2%, O=c1cc(-c2ccc(O)c(O)c2)oc2c(C3O[C@H](CO)[C@@H](O)[C@H](O)[C@H]3O)c(O)cc(O)c12 (stereo not given in full) -63.3%, CC(C)n1cnc2c(NCc3ccccc3)nc(NCc3ccccc3)nc21 -3.21%, Cn1nnc(NC(=O)CSc2ccc(Cl)cc2)n1 -1.87%, Cc1cccn2c(=O)c(/C=N/O)c(N3CCCC3)nc12 7.05%, Cc1ccc(NC(=O)CSc2ncc(S(=O)(=O)c3ccccc3)c(=O)[nH]2)cc1C 7.83%, Cc1cc(C)nc(NCc2ccc(Cl)cc2)n1 -2.03%, Cn1c(=O)[nH]c(=O)c2c1nc(N1CCOCC1)n2CCc1ccccc1 -7%, COc1ccc(NC(=O)N(C)C[C@H]2Oc3c(NC(=O)C4CC4)cccc3C(=O)N([C@H](C)CO)C[C@@H]2C)cc1 4.36%, Cc1occc1-c1nnc(SCC(=O)c2cc3ccccc3oc2=O)o1 -0.848%, Cc1ccc(CCNC(=O)C23C[C@H]4C[C@@H](C2)CC(n2nnc(C)n2)(C4)C3)cc1 5.08%, CCOC(=O)c1oc2ccccc2c1COC(=O)C(C)NC(=O)c1ccco1 (stereo not given) -4.12%, COc1ccccc1-n1c(SCC(=O)N2CCCC2)nc2cccnc21 2.93%, COc1cc(/C=N/N2CCN(c3ccccc3OC)CC2)ccc1O 4.01%, CCCn1nnnc1SCC(=O)NCc1ccc(OC)cc1 7.3%, CCOC(=O)c1[nH]c(CSc2nnnn2-c2ccccc2C)c(C(=O)OCC)c1C 1.98%, CCN(C[C@H]1N[C@@](C)(C(=O)OC)[C@H]2C(=O)N(Cc3ccccc3)C(=O)[C@@H]12)C(=O)Nc1ccc(Cl)cc1 2.49%, O=C(Cc1ccccc1)NNC(=O)c1cccs1 5.46%, CCC(=O)Nc1ccc(NC(=O)Cc2ccccc2)cn1 -1.91% [at 1.6 µM], O=C(NC1(O)C(=O)c2ccccc2C1=O)c1c(Cl)cccc1Cl 6.07%, CCC(C)[C@H](NC(=O)NCc1ccccc1Cl)C(=O)O (stereo not given in full) -2.17%, C#CCOCCOCCOCCNc1nc(N2CCN(C(=O)[C@H](CCC(=O)O)n3cc([C@@H](N)CCCCN)nn3)CC2)nc(N2CCN(C(=O)[C@H](CCC(=O)O)n3cc([C@@H](N)CCCCN)nn3)CC2)n1 -1.73%, Cc1sc2ncnc(OCC(=O)N3CCN(S(=O)(=O)c4ccc(Cl)cc4)CC3)c2c1C 4.3%, Cc1onc(-c2c(F)cccc2Cl)c1C(=O)NC1CC1 -4.82%, COC(=O)c1ccc(-c2sc3nc(N4CCOCC4)c4c(c3c2N)CC(C)(C)OC4)o1 5.56% [at 1.6 µM], COc1cc(C(C(=O)NC2CCCCC2)N(Cc2cccs2)C(=O)Cc2c[nH]c3ccccc23)cc(OC)c1OC (stereo not given) 6.08%, COc1ccc(C)cc1-n1nnnc1SC/C(O)=C(\C#N)c1nc2ccccc2[nH]1 2.42%, CN1CCN(CC(=O)Nc2ccc(S(=O)(=O)N(C)C)cc2)CC1 -10.7%, CCOC(=O)c1cc2nc(Nc3ccc(OC)cc3)sc2s1 -2.53%, O=S(=O)(c1ccc2ccccc2c1)N(CC(O)COCc1ccco1)c1ccccc1 (stereo not given) 0.0161%, CCOc1cc(/C=C\c2[nH]c(=O)[nH]c(=O)c2[N+](=O)[O-])ccc1OC(C)CC (stereo not given) -8.92%, O=C(CN1C(=O)c2ccccc2C1=O)NCC1COc2ccccc2O1 (stereo not given) 0.969%, O=C(NC1CC2CCC1C2)C1COc2ccccc2O1 (stereo not given) 2.97%, COc1ccc(C2/C(=C(/O)c3ccccc3)C(=O)C(=O)N2CCN2CCOCC2)c(OC)c1 (stereo not given) 5.45%, COc1ccc(NC(=O)c2cccc(N3C(=O)C4CC=C(C)CC4C3=O)c2)c(OC)c1 (stereo not given) 6.73%, O=[N+]([O-])c1ccccc1N/N=C\c1ccccc1Cl -1.36%, CCC(=O)Nc1ccccc1Nc1cc(C#N)c(C#N)cc1[N+](=O)[O-] 2.52%, COc1cccc(/C=N/NC(=O)CNC(=O)c2cccs2)c1O -7.57%, Fc1cccc(/C=N/Nc2nc3ccccc3[nH]2)c1 2.18%, O=C(O)CSc1nnc(COc2cccc3cccnc23)n1-c1cccc(C(F)(F)F)c1 -0.453%, CCCCN(C)C(=O)CCC(=O)NNc1nc2ccccc2c2nc(C)nn12 -5.21%, CCCCOC(=O)Cn1cnc2ccc(Br)cc2c1=O 3.8%, CCc1ccc2oc(=O)cc(CN3CCOCC3)c2c1 5.79%
